The panel holds about 79,000 compounds, 15% with a hit somewhere; the sample as a whole holds those more often. Active and inactive are the calls of the source. Rule as the data show it: active = growth inhibition above about 70%; inactive = the rest.
Legend:
[1] = NCI Yeast Anticancer Drug Screen. Data for the rad52 strain (AID 147);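 also: 0% = growth of vehicle-treated control cultures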; settings: S. cerevisiae rad52 mutant growth inhibition, active compounds read high
Method in brief: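 Growth of repair-deficient yeast cells was compared between compound-treated and vehicle-treated cultures to give percent inhibition.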

[2] = NCI Yeast Anticancer Drug Screen. Data for the wt1 strain (AID 149);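 also: 0% = growth of vehicle-treated wt1 cultures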; settings: S. cerevisiae wt1 strain (SPY 50644) growth inhibition, active compounds read high
Method in brief: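 Growth inhibition read against vehicle controls after compound exposure of the wt1 yeast strain.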

[3] = NCI Yeast Anticancer Drug Screen. Data for the rad50EPP+ strain (AID 151);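 also: 0% = growth of vehicle-treated control cultures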; settings: S. cerevisiae rad50 mutant strain, active compounds read high
Method in brief: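 Measured: growth inhibition of rad50EPP+ yeast. Reference: vehicle-treated controls. Screen uses strains with defined genetic alterations in DNA damage repair or cell cycle control.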

[4] = NCI Yeast Anticancer Drug Screen. Data for the rad50 strain (AID 155);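 also: 0% = growth of vehicle-only cultures of the same strain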; settings: S. cerevisiae rad50 strain growth inhibition, active compounds read high
Method in brief: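 Readout: growth inhibition relative to vehicle-treated cultures. Compound exposure was carried out in a genetically defined yeast strain deficient in DNA damage repair.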

[5] = NCI Yeast Anticancer Drug Screen. Data for the mec2-1 strain (AID 157); settings: S. cerevisiae mec2-1 strain, active compounds read high
Method in brief: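 Compounds were applied to mec2-1 yeast cells. Their growth was then compared with that of vehicle-treated cultures to give growth inhibition.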

[6] = NCI Yeast Anticancer Drug Screen. Data for the rad14 strain (AID 159);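 also: 0% = growth of vehicle-treated control cultures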; settings: S. cerevisiae rad14 strain growth inhibition, active compounds read high
Method in brief: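 Growth inhibition vs vehicle controls; genetically altered yeast strain (DNA damage repair defect) treated with test compounds.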

[7] = NCI Yeast Anticancer Drug Screen. Data for the sgs1 mgt1 strain (AID 161);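 also: 0% = growth of cultures given vehicle only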; settings: S. cerevisiae sgs1 mgt1 strain, active compounds read high
Method in brief: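 Compounds are added to genetically altered yeast, and growth is compared with cultures given vehicle alone to give percent inhibition.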

[8] = NCI Yeast Anticancer Drug Screen. Data for the CLN2oe strain (AID 163);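 also: 0% = growth of vehicle-only control cultures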; settings: S. cerevisiae CLN2oe strain, active compounds read high
Method in brief: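 Cells of an engineered yeast line with disturbed cell-cycle regulation are treated with compound. Inhibition of growth is then calculated relative to the vehicle-treated reference.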

[9] = NCI Yeast Anticancer Drug Screen. Data for the cln2 rad14 strain (AID 165);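 also: 0% = growth equal to vehicle treated cultures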; settings: S. cerevisiae cln2 rad14 strain, active compounds read high
Method in brief: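 Strain: cln2 rad14 yeast, altered in cell cycle control and DNA damage repair. Read-out: growth inhibition vs vehicle.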

[10] = NCI Yeast Anticancer Drug Screen. Data for the bub3 strain (AID 167); settings: S. cerevisiae bub3 mutant strain, active compounds read high
Method in brief: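 Readout: yeast growth inhibition, expressed relative to vehicle-only wells. The test organism is a mutant strain from a panel with lesions in DNA repair or checkpoint genes.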

[11] = NCI Yeast Anticancer Drug Screen. Data for the wt2 strain (AID 169);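 also: 0% = growth of vehicle-treated yeast cultures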; settings: S. cerevisiae wt2 strain growth inhibition, active compounds read high
Method in brief: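 Growth of compound-treated yeast is measured and expressed as inhibition relative to vehicle-only controls.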

[12] = NCI Yeast Anticancer Drug Screen. Data for the mlh1 strain (AID 171);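 also: 0% = growth of vehicle-treated control cultures of the same strain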; settings: S. cerevisiae mlh1 strain growth inhibition, active compounds read high
Method in brief: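 Test agents were incubated with yeast bearing a defined DNA damage repair or cell cycle control alteration; values are growth inhibition normalised to vehicle-treated cultures.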

[13] = NCI Yeast Anticancer Drug Screen. Data for the sgs1 strain (AID 173);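 also: 0% = growth of vehicle-only control cultures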; settings: S. cerevisiae sgs1 mutant, active compounds read high
Method in brief: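 Strain with an altered DNA repair or cell cycle pathway exposed to compound. Growth then measured. Value = inhibition versus vehicle control.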

[14] = NCI Yeast Anticancer Drug Screen. Data for the mlh1 rad18 strain (AID 175); settings: S. cerevisiae mlh1 rad18 strain growth inhibition, active compounds read high
Method in brief: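 A repair-deficient yeast strain is exposed to test compound, and growth is scored relative to vehicle-treated controls.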

[15] = NCI Yeast Anticancer Drug Screen. Data for the rad18 strain (AID 177); settings: S. cerevisiae rad18 mutant growth inhibition, active compounds read high
Method in brief: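 DNA-repair-defective yeast; compound treatment; growth inhibition scored against vehicle.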

[16] = at 5.0 µM (retest, dose inferred, filed as 0.5)
[17] = at 50.0 µM (retest, dose inferred, filed as 5.0)

Measured: growth inhibition

CCc1nc(N)nc(N)c1-c1ccc(NCCCCCCN)c([N+](=O)[O-])c1
inactive: [1]; at 1.2 µM -3% | [1]; at 3.7 µM 0% | [1]; at 11.0 µM 2% | [1]; at 33.0 µM 11% | [1]; at 100.0 µM 32% | [2]; at 1.2 µM -1% | [2]; at 3.7 µM -1% | [2]; at 11.0 µM -1% | [2]; at 33.0 µM -3% | [2]; at 100.0 µM -4% | [3]; at 1.2 µM -6% | [3]; at 3.7 µM -3% | [3]; at 11.0 µM -3% | [3]; at 33.0 µM 1% | [3]; at 100.0 µM 17% | [4]; at 1.2 µM 0% | [4]; at 3.7 µM -2% | [4]; [16] -16% | [4]; at 11.0 µM 11% | [4]; at 33.0 µM 17% | [4]; [17] -4% | [4]; at 100.0 µM 42% | [5]; at 1.2 µM -1% | [5]; at 3.7 µM -4% | [5]; [16] 4% | [5]; at 11.0 µM -4% | [5]; at 33.0 µM -4% | [5]; [17] -10% | [5]; at 100.0 µM 11% | [6]; at 1.2 µM 4% | [6]; at 3.7 µM -4% | [6]; at 11.0 µM -3% | [6]; at 33.0 µM -13% | [6]; at 100.0 µM 0% | [7]; [16] -22% | [7]; [17] -16% | [8]; at 1.2 µM -3% | [8]; at 3.7 µM 1% | [8]; at 11.0 µM -5% | [8]; at 33.0 µM 0% | [8]; at 100.0 µM -5% | [9]; [16] -19% | [10]; at 1.2 µM -7% | [10]; at 3.7 µM -4% | [10]; [16] 11% | [10]; at 11.0 µM 9% | [10]; at 33.0 µM 17% | [10]; [17] -16% | [10]; at 100.0 µM -2% | [11]; at 1.2 µM -1% | [11]; at 3.7 µM 0% | [11]; at 11.0 µM -2% | [11]; at 33.0 µM -3% | [11]; at 100.0 µM -4% | [12]; at 1.2 µM -4% | [12]; at 3.7 µM -1% | [12]; at 11.0 µM 0% | [12]; at 33.0 µM -6% | [12]; at 100.0 µM -5% | [13]; at 1.2 µM -3% | [13]; at 3.7 µM -2% | [13]; at 11.0 µM -3% | [13]; at 33.0 µM -5% | [13]; at 100.0 µM -3% | [14]; [16] -27% | [14]; [17] -34% | [15]; at 1.2 µM -4% | [15]; at 3.7 µM -6% | [15]; at 11.0 µM -5% | [15]; at 33.0 µM -17% | [15]; at 100.0 µM -23%
active: [4]; at 50.0 µM 86% | [5]; at 50.0 µM 95.6% | [7]; at 50.0 µM 92.7% | [9]; [17] 83% | [9]; at 50.0 µM 96.2% | [10]; at 50.0 µM 93.5% | [14]; at 50.0 µM 97.2%

C=C(CCCO)[C@@H]1CC[C@@](C)(O)[C@H]1C
inactive: [1]; at 1.2 µM -7% | [1]; at 3.7 µM -9% | [1]; at 11.0 µM -13% | [1]; at 33.0 µM -8% | [1]; at 100.0 µM -12% | [2]; at 1.2 µM -25% | [2]; at 3.7 µM -33% | [2]; at 11.0 µM -29% | [2]; at 33.0 µM -34% | [2]; at 100.0 µM -35% | [3]; at 1.2 µM -38% | [3]; at 3.7 µM -32% | [3]; at 11.0 µM -54% | [3]; at 33.0 µM -38% | [3]; at 100.0 µM -48% | [4]; at 1.2 µM -5% | [4]; at 3.7 µM -7% | [4]; [16] 38% | [4]; at 11.0 µM -16% | [4]; at 33.0 µM -17% | [4]; at 50.0 µM 49% | [4]; at 100.0 µM -33% | [5]; at 1.2 µM -53% | [5]; at 3.7 µM -39% | [5]; [16] 44% | [5]; at 11.0 µM -48% | [5]; at 33.0 µM -41% | [5]; at 50.0 µM 68.2% | [5]; at 100.0 µM -34% | [6]; at 1.2 µM -51% | [6]; at 3.7 µM -43% | [6]; at 11.0 µM -37% | [6]; at 33.0 µM -35% | [6]; at 100.0 µM -56% | [7]; [16] -1% | [7]; [17] -9% | [7]; at 50.0 µM 55.5% | [8]; at 1.2 µM -24% | [8]; at 3.7 µM -13% | [8]; at 11.0 µM -27% | [8]; at 33.0 µM -25% | [8]; at 100.0 µM -35% | [9]; [16] 46% | [9]; [17] 28% | [9]; at 50.0 µM 9.15% | [10]; at 1.2 µM -17% | [10]; at 3.7 µM -6% | [10]; [16] 18% | [10]; at 11.0 µM -12% | [10]; at 33.0 µM -9% | [10]; [17] -1% | [10]; at 50.0 µM 55.5% | [10]; at 100.0 µM -12% | [11]; at 1.2 µM -30% | [11]; at 3.7 µM -27% | [11]; at 11.0 µM -33% | [11]; at 33.0 µM -30% | [11]; at 100.0 µM -23% | [12]; at 1.2 µM -20% | [12]; at 3.7 µM -23% | [12]; at 11.0 µM -39% | [12]; at 33.0 µM -31% | [12]; at 100.0 µM -48% | [13]; at 1.2 µM -35% | [13]; at 3.7 µM -28% | [13]; at 11.0 µM -31% | [13]; at 33.0 µM -29% | [13]; at 100.0 µM -39% | [14]; [16] 36% | [14]; at 50.0 µM 43.3% | [15]; at 1.2 µM -38% | [15]; at 3.7 µM -38% | [15]; at 11.0 µM -45% | [15]; at 33.0 µM -46% | [15]; at 100.0 µM -66%
active: [4]; [17] 90% | [5]; [17] 93% | [14]; [17] 87%
